# Experimental data reported in PubChem BioAssay AID2284364 (EPA ToxCast).
# The source made the active and inactive calls. Rule for the calls: active = hit-call score of the fitted dose curve at least 0.9, where 1 is the maximum; inactive = score below 0.9.
# Target: Peroxisome proliferator-activated receptor gamma (Homo sapiens) (UniProt P37231)
# Experiment: ERF_US_NR_hPPARG: Eurofins (ERF) Nuclear Receptor (NR) Cell Based Protein-Protein Interaction LeadHunter Assay for human Peroxisome Proliferator-activated Receptor-gamma (PPARg) Agonism
# Method: ERF_US_NR_hPPARG is a cell-based, single-readout assay that uses extracted gene-proteins in a cell-line assay. Measurements were taken 5 hours after chemical dosing in a 384-well plate. See PPARgamma Human NHR Cell Based Agonist Protein-Protein Interaction Assay, DiscoverX.ERF_US_NR_hPPARG is an assay component calculated from the ERF_US_NR_hPPARG assay. It is designed to measure […] using a type of binding reporter as detected by scintillation counting with radiometry technology.Data from the assay component ERF_US_NR_hPPARG was analyzed at the assay endpoint, ERF_US_NR_hPPARG, in the positive analysis fitting direction relative to DMSO as the negative control and baseline of activity. Using a type of binding reporter, gain-of-signal activity can be used to understand changes in binding as they relate to gene PPARG. To generalize the intended target to other relatable targets, this assay endpoint is annotated to the nuclear receptor intended target family, where the subfamily is non-steroidal.
# Cells were seeded in a total volume of 20 uL into white walled, 384-well microplates and incubated at 37C overnight prior to testing.Briefly, intermediate dilution of sample stocks was performed to generate 5X sample in assay buffer. 5 uL of 5X sample was added to cells and incubated at 37C for 300 minutes. […] The results are expressed as a percent efficacy of the control ligand.
# Sequence of Peroxisome proliferator-activated receptor gamma (Homo sapiens) (P37231 whole entry, looked up): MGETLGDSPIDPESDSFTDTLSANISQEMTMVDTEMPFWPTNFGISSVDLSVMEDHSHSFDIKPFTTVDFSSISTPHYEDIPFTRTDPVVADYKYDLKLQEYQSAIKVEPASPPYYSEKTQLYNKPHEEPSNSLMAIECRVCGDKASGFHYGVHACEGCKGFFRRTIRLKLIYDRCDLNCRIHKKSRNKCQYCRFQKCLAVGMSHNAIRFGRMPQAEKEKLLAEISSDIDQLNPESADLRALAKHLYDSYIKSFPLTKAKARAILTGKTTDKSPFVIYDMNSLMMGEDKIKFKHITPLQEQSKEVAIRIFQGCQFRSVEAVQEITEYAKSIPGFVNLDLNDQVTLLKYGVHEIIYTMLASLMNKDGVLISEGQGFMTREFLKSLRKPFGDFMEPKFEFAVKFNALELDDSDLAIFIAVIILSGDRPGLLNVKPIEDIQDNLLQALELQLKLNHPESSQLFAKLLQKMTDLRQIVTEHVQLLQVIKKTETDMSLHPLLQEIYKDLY
compound,measurement,value
O=S(=O)(O)C(F)(F)C(F)(F)C(F)(F)C(F)(F)C(F)(F)C(F)(F)C(F)(F)C(F)(F)F,outcome,inactive
